For some assays here: Entries with a potency or affinity are not part of this list.
What was measured:
Set-up in all cases: scale not given: direction of the effect not stated beside the values
[1] = molecular target: Protein translocase subunit SecA (Escherichia coli (strain K12)) (UniProt P10408); assay: Assay to Identify E. coli SecA ATPase Inhibitors; format: functional; conditions: 30 µM
[2] = molecular target: T1, Ubiquitin-activating enzyme e1, putative (Leishmania donovani (strain BPK282A1)) (UniProt E9BSI1); assay: Leishmania donovani Ubiquitin Activating Enzyme (LdE1); format: functional; conditions: 30 µM
T1 sequence (whole entry): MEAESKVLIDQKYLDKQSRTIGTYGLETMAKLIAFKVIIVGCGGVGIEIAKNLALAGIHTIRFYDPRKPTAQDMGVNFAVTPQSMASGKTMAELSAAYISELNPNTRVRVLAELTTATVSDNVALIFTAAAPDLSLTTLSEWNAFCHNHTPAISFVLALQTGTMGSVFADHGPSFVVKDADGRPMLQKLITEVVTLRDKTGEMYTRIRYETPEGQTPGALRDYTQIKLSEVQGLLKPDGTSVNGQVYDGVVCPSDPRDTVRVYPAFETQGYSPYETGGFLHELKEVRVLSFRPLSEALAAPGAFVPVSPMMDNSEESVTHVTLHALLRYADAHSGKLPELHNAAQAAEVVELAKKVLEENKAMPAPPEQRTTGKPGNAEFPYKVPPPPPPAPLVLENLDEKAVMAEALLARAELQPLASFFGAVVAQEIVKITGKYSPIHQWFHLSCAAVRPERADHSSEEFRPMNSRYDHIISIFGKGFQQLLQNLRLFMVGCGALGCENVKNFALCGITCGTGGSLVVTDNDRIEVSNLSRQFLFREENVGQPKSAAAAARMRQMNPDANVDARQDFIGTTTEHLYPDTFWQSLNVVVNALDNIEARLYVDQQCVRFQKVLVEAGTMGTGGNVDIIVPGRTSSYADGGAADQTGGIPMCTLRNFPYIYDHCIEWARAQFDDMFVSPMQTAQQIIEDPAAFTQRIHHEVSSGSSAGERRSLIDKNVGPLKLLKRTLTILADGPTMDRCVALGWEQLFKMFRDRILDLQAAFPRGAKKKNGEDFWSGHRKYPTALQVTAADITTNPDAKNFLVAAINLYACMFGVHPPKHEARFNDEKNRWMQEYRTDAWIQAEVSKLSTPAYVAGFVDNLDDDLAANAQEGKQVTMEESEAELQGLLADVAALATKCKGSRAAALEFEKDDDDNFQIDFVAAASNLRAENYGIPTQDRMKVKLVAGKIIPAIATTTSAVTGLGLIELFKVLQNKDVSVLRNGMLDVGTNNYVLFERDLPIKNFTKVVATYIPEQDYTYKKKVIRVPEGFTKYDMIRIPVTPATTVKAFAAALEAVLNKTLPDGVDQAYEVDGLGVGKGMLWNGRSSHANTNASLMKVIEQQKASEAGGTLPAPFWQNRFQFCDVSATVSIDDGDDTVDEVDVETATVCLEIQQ

[3] = molecular target: AMP-activated protein kinase, AMPK (Homo sapiens) (UniProt P54646+O43741+P54619+Q9UGJ0+Q9Y478+Q13131+Q9UGI9); assay: AMP-dependent Kinase enzyme assay. An in vitro enzyme assay that detects ADP turnover that is directly proportional to AMPK activity. This uses naive AMPK that is activated during the assay with MK-8722; format: functional; conditions: 30 µM
[4] = molecular target: Sialic acid-binding Ig-like lectin 9 (Homo sapiens) (UniProt Q9Y336); assay: Hs-Siglec9 ALPHAscreen SOP 20170721; conditions: 10 µM
Trypanosoma cruzi = assay: Trypanosoma cruzi phosphomannomutase and mannose-1-phosphate guanylyltransferase assay; format: functional; conditions: 10 µM
[5] = molecular target: T2, Arginase-2, mitochondrial (Homo sapiens) (UniProt P78540); assay: in vitro enzyme assay to detect the production of urea directly proportional to the activity of Arginase II; format: functional; conditions: 33.3 µM; further: in the data most compounds retested in dose-response had high values
T2 sequence (whole entry): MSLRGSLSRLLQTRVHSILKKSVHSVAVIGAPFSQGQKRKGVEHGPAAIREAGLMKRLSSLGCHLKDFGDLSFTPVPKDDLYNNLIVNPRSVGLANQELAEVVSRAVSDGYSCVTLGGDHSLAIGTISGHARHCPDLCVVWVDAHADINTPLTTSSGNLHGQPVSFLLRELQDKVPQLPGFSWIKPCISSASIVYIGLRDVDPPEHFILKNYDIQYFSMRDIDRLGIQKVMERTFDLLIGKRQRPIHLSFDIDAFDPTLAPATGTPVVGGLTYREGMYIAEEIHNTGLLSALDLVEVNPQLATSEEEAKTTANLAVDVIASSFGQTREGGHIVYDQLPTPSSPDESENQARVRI

[6] = molecular target: T3, Proteasome subunit beta (Trypanosoma cruzi) (UniProt O96673); assay: Trypanosoma cruzi proteasome chymotrypsin-like activity (TcProtChymo) assay.; further: in the data most compounds retested in dose-response had high values; format: functional; conditions: 9.37 µM
T3 sequence (whole entry): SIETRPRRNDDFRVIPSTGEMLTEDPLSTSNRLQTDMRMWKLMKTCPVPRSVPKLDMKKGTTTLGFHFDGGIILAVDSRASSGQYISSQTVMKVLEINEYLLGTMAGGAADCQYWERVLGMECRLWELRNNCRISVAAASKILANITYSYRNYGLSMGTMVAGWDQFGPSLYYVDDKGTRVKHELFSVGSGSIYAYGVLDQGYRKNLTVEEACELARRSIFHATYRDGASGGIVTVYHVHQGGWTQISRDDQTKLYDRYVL

Homo sapiens = species: Homo sapiens; assay: To identify inhibition of the IFN signalling (Jak-Stat) pathway via expression of an eGFP reporter gene under the control of an IFN-stimulated response element (ISRE) containing MxA promoter.; format: functional; conditions: 30 µM
[7] = molecular target: T4, Tyrosyl-tRNA synthetase, putative (Trypanosoma cruzi (strain CL Brener)) (UniProt Q4DSP6); assay: Trypanosoma cruzi tyrosyl tRNA synthetase (TcYRS) _High Tyrosine SOP; format: functional; conditions: 30 µM; further: in the data most compounds retested in dose-response had high values
T4 sequence (whole entry): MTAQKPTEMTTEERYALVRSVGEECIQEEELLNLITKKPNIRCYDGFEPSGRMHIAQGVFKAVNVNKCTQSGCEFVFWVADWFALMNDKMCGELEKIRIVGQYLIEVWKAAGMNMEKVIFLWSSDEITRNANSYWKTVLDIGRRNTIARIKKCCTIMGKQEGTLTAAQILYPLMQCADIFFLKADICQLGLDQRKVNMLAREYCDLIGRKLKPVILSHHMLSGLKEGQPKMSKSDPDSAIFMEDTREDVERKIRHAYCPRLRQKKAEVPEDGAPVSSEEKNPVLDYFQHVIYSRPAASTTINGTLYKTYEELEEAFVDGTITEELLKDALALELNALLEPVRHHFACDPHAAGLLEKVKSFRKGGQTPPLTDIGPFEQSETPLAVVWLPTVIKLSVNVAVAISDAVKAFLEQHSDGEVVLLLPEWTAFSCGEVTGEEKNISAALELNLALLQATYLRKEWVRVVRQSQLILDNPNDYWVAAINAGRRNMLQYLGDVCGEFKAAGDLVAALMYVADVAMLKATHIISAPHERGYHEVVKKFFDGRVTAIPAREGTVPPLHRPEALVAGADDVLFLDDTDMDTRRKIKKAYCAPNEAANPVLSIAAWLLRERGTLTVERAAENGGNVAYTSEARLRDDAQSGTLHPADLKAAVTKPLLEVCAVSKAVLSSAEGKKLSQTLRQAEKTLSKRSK

[8] = molecular target: T4, Tyrosyl-tRNA synthetase, putative (Trypanosoma cruzi (strain CL Brener)); assay: Trypanosoma cruzi tyrosyl tRNA synthetase (TcYRS) SOP; format: functional; conditions: 30 µM
[9] = molecular target: Chromo domain-containing protein 1 (Saccharomyces cerevisiae (strain ATCC 204508 / S288c) (Baker's yeast)) (UniProt P32657); assay: ScCHD-1 Enzyme Inhibition Assay; format: functional; conditions: 30 µM; further: in the data most compounds retested in dose-response had high values
Chain of Chromo domain-containing protein 1 (Saccharomyces cerevisiae (strain ATCC 204508 / S288c) (Baker's yeast)) (P32657 whole entry, the tested form may be a part): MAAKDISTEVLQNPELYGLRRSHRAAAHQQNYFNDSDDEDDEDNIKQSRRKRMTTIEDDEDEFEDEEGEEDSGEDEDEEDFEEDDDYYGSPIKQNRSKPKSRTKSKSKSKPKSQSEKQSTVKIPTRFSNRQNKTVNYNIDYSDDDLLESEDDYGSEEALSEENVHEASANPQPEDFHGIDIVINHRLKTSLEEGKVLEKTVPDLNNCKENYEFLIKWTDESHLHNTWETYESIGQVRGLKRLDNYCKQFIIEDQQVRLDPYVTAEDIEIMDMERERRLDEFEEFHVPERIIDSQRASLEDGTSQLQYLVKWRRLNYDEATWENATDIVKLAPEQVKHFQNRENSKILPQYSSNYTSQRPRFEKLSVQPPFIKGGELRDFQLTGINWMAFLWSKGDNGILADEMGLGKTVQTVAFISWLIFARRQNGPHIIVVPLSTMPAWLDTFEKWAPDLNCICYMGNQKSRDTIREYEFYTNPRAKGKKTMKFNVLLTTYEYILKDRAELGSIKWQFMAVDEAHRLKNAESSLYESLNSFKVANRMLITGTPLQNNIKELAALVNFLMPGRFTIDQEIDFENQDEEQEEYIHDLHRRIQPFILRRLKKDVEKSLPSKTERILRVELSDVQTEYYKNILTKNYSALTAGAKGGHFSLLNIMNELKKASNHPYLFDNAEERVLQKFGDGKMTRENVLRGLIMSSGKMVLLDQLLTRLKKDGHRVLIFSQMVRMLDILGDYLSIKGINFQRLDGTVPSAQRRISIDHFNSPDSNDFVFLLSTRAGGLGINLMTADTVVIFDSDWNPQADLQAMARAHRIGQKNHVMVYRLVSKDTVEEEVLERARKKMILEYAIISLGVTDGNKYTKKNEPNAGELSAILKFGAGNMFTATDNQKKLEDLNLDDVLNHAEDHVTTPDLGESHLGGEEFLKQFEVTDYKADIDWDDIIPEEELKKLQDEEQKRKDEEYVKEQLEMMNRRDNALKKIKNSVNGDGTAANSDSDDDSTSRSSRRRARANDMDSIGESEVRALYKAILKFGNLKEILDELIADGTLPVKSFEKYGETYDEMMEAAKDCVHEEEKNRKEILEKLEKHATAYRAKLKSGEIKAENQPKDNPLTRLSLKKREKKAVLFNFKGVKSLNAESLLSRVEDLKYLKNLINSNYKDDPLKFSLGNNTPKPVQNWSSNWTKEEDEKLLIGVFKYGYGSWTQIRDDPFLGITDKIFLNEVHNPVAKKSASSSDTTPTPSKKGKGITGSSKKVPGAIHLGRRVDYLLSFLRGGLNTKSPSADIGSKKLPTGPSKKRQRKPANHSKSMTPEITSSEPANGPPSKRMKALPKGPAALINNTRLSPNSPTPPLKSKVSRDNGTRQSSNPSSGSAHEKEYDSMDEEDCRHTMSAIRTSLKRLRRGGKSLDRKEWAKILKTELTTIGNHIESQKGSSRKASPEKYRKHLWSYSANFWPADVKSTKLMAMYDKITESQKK

Chain of Protein translocase subunit SecA (Escherichia coli (strain K12)) (P10408 whole entry): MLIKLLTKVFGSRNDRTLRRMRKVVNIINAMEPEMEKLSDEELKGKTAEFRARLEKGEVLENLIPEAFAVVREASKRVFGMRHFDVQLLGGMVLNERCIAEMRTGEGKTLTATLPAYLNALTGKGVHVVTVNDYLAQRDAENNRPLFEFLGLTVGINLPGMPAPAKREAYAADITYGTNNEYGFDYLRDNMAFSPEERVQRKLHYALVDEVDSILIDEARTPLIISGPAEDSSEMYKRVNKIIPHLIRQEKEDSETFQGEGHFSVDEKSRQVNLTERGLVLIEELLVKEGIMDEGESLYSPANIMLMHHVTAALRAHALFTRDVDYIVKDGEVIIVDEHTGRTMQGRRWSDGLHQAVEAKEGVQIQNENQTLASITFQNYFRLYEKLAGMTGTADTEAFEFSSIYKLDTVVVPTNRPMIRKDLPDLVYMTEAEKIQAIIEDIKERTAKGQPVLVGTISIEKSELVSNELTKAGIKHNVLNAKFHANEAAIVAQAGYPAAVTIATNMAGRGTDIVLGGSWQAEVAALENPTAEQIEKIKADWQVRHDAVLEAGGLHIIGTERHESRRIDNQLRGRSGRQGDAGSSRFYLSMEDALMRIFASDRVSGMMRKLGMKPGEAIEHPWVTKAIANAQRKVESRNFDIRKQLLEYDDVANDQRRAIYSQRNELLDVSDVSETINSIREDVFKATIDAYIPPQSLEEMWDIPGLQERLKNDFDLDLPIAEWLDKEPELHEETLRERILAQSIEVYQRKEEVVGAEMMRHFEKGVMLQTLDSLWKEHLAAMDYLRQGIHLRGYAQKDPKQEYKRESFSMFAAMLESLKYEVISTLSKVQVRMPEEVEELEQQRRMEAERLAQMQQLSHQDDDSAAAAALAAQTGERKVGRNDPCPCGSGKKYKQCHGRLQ
Chain of Sialic acid-binding Ig-like lectin 9 (Homo sapiens) (Q9Y336 whole entry): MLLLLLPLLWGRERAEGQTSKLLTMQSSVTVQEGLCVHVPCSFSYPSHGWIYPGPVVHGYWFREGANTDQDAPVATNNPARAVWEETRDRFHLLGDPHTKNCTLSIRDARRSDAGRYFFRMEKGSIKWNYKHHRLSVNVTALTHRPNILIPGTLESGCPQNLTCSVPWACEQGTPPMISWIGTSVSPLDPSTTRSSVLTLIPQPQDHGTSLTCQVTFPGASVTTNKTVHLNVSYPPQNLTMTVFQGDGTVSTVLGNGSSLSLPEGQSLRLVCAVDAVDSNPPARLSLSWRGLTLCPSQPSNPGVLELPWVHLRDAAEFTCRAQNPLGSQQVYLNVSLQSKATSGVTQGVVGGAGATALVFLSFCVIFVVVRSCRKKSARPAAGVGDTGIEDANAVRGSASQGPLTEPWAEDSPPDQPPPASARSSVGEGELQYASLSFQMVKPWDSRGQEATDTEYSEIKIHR

Molecule `O=C(CN1CCCC(O)C1)NC(=O)NCc1cccs1` (stereo not given) has a Percent Effect [1] of -3.76%, a Percent Effect [2] of 13.2% and a Percent Effect [3] of 7.52%. For the same molecule, the Percent Effect [4] was -8.38%, the Percent Effect (Trypanosoma cruzi) was -5.16% and the Percent Effect [5] was -3.55%. The Percent Effect [6] was 11.8%, the Percent Effect (Homo sapiens) was 15.4% and the Percent Effect [7] was 3.19%. It also gave a Percent Effect [8] of 7.79% and a Percent Effect [9] of -1.85%.
With `CCC(C)NC(=O)Cc1c(C)nc2c(c1C)c(=O)[nH]n2C` (stereo not given) the Percent Effect [1] was 0.22%, the Percent Effect [2] was 13% and the Percent Effect [3] was 1.2%. The Percent Effect [4] was 14%, the Percent Effect (Trypanosoma cruzi) was 3.44% and the Percent Effect [5] was 1.38%. For the same molecule, the Percent Effect [6] was 7.32%, the Percent Effect (Homo sapiens) was -10.2% and the Percent Effect [7] was 2.15%. For the same molecule, the Percent Effect [8] was 16.1% and the Percent Effect [9] was -1.16%.
`CCC(CO)N(Cc1ccccn1)C(=O)c1ccc2c(c1)CCO2` (stereo not given) was tested, and the Percent Effect [1] was -5.75%, the Percent Effect [2] was 10.7% and the Percent Effect [3] was -10.8%. It also gave a Percent Effect [4] of 36.5%, a Percent Effect (Trypanosoma cruzi) of 7.89% and a Percent Effect [5] of 15.6%. The Percent Effect [6] was 13.4%, the Percent Effect (Homo sapiens) was 12.5% and the Percent Effect [7] was 0.546%. It also gave a Percent Effect [8] of 16.1% and a Percent Effect [9] of -5.21%.
`COCCN1CCC(CN(CC2CCCO2)C(=O)COC)CC1` (stereo not given) showed a Percent Effect [1] of -4.47%, a Percent Effect [2] of 15.3% and a Percent Effect [3] of -11%. For the same molecule, the Percent Effect [4] was 28.6%, the Percent Effect (Trypanosoma cruzi) was 7.09% and the Percent Effect [5] was 4.86%. The Percent Effect [6] was 5.79%, the Percent Effect (Homo sapiens) was -0.94% and the Percent Effect [7] was 3.16%. For the same molecule, the Percent Effect [8] was 15.4% and the Percent Effect [9] was -9.34%.
For `CCc1nc(CN2CCCC(NCc3nnc(C4CC4)o3)C2)no1` (stereo not given), the Percent Effect [1] was -2.45%, the Percent Effect [2] was 18.2% and the Percent Effect [3] was 3.2%. It also gave a Percent Effect [4] of -12.1%, a Percent Effect (Trypanosoma cruzi) of 1.67% and a Percent Effect [5] of -0.632%. It also gave a Percent Effect [6] of 10.4%, a Percent Effect (Homo sapiens) of -0.806% and a Percent Effect [7] of 11.4%. The Percent Effect [8] was 25.9% and the Percent Effect [9] was -21.2%.
`O=C(NCC(=O)N1CCCCC1)c1ccc(Cl)cc1I` was tested, and the Percent Effect [1] was -0.681%, the Percent Effect [2] was 5.41% and the Percent Effect [3] was -6.27%. For the same molecule, the Percent Effect [4] was 3.75%, the Percent Effect (Trypanosoma cruzi) was 8.49% and the Percent Effect [5] was 0%. For the same molecule, the Percent Effect [6] was 10.5%, the Percent Effect (Homo sapiens) was 13.7% and the Percent Effect [7] was 2.65%. For the same molecule, the Percent Effect [8] was 12.2% and the Percent Effect [9] was -1.27%.
With `c1ccc(Cn2ccnc2CN2CCOC(Cn3cccn3)C2)cc1` (stereo not given) the Percent Effect [1] was -9.1%, the Percent Effect [2] was 3.8% and the Percent Effect [3] was 9.54%. The Percent Effect [4] was 2.25%, the Percent Effect (Trypanosoma cruzi) was -7.69% and the Percent Effect [5] was -5.81%. The Percent Effect [6] was 4.12%, the Percent Effect (Homo sapiens) was 2.94% and the Percent Effect [7] was 8.33%. For the same molecule, the Percent Effect [8] was 17.7% and the Percent Effect [9] was -16.1%.
With `Cc1ncc(CNC(=O)CCOc2ccccc2)c(C2CCCN2C)n1` (stereo not given) the Percent Effect [1] was -0.839%, the Percent Effect [2] was -1.35% and the Percent Effect [3] was 18.7%. For the same molecule, the Percent Effect [4] was 7.48%, the Percent Effect (Trypanosoma cruzi) was -6.32% and the Percent Effect [5] was 3.02%. It also gave a Percent Effect [6] of 6.08%, a Percent Effect (Homo sapiens) of 12.3% and a Percent Effect [7] of 1.07%. It also gave a Percent Effect [8] of 1.3% and a Percent Effect [9] of -1.9%.
`c1cnn(CC2CN(c3ncnc4sccc34)CCO2)c1` (stereo not given) gave a Percent Effect [1] of -4.4%, a Percent Effect [2] of 2.7% and a Percent Effect [3] of 2.36%. It also gave a Percent Effect [4] of -2.57%, a Percent Effect (Trypanosoma cruzi) of 1.37% and a Percent Effect [5] of 2.08%. It also gave a Percent Effect [6] of 17.8%, a Percent Effect (Homo sapiens) of 52.9% and a Percent Effect [7] of 12.9%. It also gave a Percent Effect [8] of 15.8% and a Percent Effect [9] of -4.89%.
Molecule `Cc1cc(C[C@@H]2COC[C@@H]2NC(=O)CN2CCCC2)on1` has a Percent Effect [1] of -4.18%, a Percent Effect [2] of 2.74% and a Percent Effect [3] of 1.08%. It also gave a Percent Effect [4] of -9.23%, a Percent Effect (Trypanosoma cruzi) of 1.96% and a Percent Effect [5] of -1.82%. For the same molecule, the Percent Effect [6] was -4.61%, the Percent Effect (Homo sapiens) was 18.8% and the Percent Effect [7] was 5.38%. It also gave a Percent Effect [8] of 10% and a Percent Effect [9] of -4.15%.

— ChEMBL document CHEMBL3988442, “University of Dundee, Small-Polar-MMV Screening Library” (2021)
